From PubChem BioAssay
PI5P4Ka inh: blocks human PI5P4K alpha kinase activity | P48426 | max response, % | PI5P4Kalpha enzyme, ADP-Glo luminescence, 60 min; active compounds read low | 330,000 tested, 1.2% active | AID 652105; active = max response of -50% or lower; inconclusive = between -30% and -50%; inactive = -30% or higher; also: value at the top dose of about 77 µM
Target sequence (P48426 whole entry, looked up): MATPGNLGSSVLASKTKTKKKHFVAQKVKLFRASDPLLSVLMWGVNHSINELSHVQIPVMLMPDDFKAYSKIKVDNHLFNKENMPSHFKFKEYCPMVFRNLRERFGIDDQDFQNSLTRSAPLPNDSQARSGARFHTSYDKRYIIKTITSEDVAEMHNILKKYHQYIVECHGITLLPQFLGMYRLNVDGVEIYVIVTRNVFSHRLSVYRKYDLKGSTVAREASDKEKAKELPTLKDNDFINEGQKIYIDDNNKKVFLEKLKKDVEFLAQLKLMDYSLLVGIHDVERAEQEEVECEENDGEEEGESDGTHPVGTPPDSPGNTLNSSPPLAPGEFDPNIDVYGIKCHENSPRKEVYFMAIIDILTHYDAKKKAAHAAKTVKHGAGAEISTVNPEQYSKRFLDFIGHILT
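Compounds were pin-transferred onto PI5P4Kalpha and substrate in HEPES pH 7.4 buffer with EGTA, CHAPS and 5% DMSO. ATP (5 microM final) started the reaction, which ran 60 minutes at room temperature before ADP-Glo detection.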
HP1b binding inh: HP1-beta chromodomain-methylated histone interaction inhibition; P83916; AlphaScreen HP1-beta / biotin-H3K9me3 peptide binding; Potency, µM (highest dose often 114 µM), actives largely listed as inhibitors; 390,000 tested, 0.56% active; also: nearly all actives have a fitted effect of over 70% in size
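AlphaScreen: HP1-beta (50 nM) preformed 30 min with biotin-H3(1-18)K9me3 peptide (50 nM) in PBS pH 7.4, 0.01% Tween-20. Compound added for 30 min at RT, then streptavidin donor/nickel chelate acceptor beads (10 ug/mL) for 30 min.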
PLK1 PBD inh: blocks phosphopeptide binding to human PLK1 polo-box domain. Plk1 PBD binding of FITC phosphopeptide, fluorescence polarization. P53350. 360,000 tested, 2.8% active. Potency, µM, actives largely listed as inhibitors. AID 720504; also: series mostly up to about 57 µM; nearly all actives have a fitted effect of over 65% in size
BAZ2B inh: BAZ2B (human) inhibition; Q9UIF8; AlphaScreen BAZ2B-H3K14Ac peptide displacement; Potency, µM (highest dose often 114 µM), actives largely listed as inhibitors; 360,000 tested, 4.4% active; also: nearly all actives have a fitted effect of over 60% in size
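AlphaScreen displacement of biotin-H3(5-23)K14Ac peptide (50 nM final) from BAZ2B (50 nM final) in PBS pH 7.4, 0.01% Tween-20; complex preformed 30 min RT, then compounds (top 110 uM) 30 min RT, beads 20 min dark.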
G9a inh: inhibitors of human histone lysine methyltransferase G9a. Q96KQ7. G9a H3K9 monomethylation, AlphaScreen, 2 h. Potency, µM (top dose mostly 102 µM), hits mostly inhibitors. 350,000 tested, 8.8% active. AID 504332; also: nearly all actives have a fitted effect of over 75% in size
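Compounds were preincubated with 20 nM G9a for 15 min, after which biotinylated H3K9 peptide (500 nM) and SAM (20 uM) started a 2 h room-temperature reaction. Monomethylated product was quantified by antibody-based AlphaScreen chemiluminescence.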
JMJD2A Tudor: inhibitors of human JMJD2A Tudor domain; O75164; AlphaScreen JMJD2A-Tudor / H3K4me3 peptide binding; Potency, µM (doses to about 114 µM), usual class: inhibitors; 390,000 tested, 4.4% active; also: nearly all actives have a fitted effect of over 50% in size
A number is an active result; n = inactive; u = inconclusive; x = no result shown; [ ] = remark or other dose. Only some compounds are listed: those with a hit (about 12% of all), similar ones and a draw of the others. Unless noted, calls follow the shape of the dose curve; as a rule, active = well fitted curve in the direction sought with a large enough effect; inconclusive = small, poorly fitted or top-dose-only effect, or another doubt; inactive = no such curve, though single readings can be large; an effect the other way counts as inactive or inconclusive.

SMILES	PI5P4Ka inh	HP1b binding inh	PLK1 PBD inh	BAZ2B inh	G9a inh	JMJD2A Tudor
CC(C)(C)c1ccc(C(=O)NCC(=O)OCc2cc(=O)n3nc(C4CC4)sc3n2)cc1	x	n	x	n	n	n
Clc1ccc(-c2csc(=Nc3cccnc3)n2CCCn2ccnc2)cc1Cl	n	u	n	11µM	11µM	40µM
COc1ccc(C(C)=O)cc1CSc1nc2cc(C(=O)O)ccc2c(=O)n1Cc1ccccc1	-60	n	u	50µM	u	n
O=C1NC(=S)S/C1=C\c1cccc([N+](=O)[O-])c1	-65.4	n	n	x	x	n
CC(C)C[C@H]1CN(CCCC[C@H]2CNC(=O)C(=O)N2CCc2ccccc2)C(=O)C(=O)N1CCc1ccccc1	n	x	n	x	x	x
Oc1ccc(/C=N/n2c(-c3ccco3)csc2=Nc2cccnc2)c(O)c1	n	n	n	u	u	n
CCOc1cc(/C=N/Nc2nnc(C)n2N)ccc1OC(C)=O	n	n	n	n	44.7µM	n
CCOc1ccc(C(O)(CCC(C)C)C(CN2CCOCC2)c2ccccc2)cc1 (stereo not drawn)	n	n	n	n	n	n
CC(=O)Nc1cccc(C(=O)O)n1	n	n	n	22.4µM	8.91µM	u
CCNC(=O)C1(C)CCCN(C(=O)Cc2ccc(OC)c(OC)c2)C1 (stereo not drawn)	n	x	n	x	x	x
CC1CCCN(C(=O)c2ccc(CSc3nc4ccncc4n3Cc3ccccc3)cc2)C1 (stereo not drawn)	x	n	x	n	u	n
CCN1/C(=C/C(C)=O)Sc2ccc(OC)cc21	n	n	n	u	u	n
O=C1N=c2ccc(Br)cc2=C1c1sc(=S)n(NS(=O)(=O)c2ccccc2)c1O	-98	u	24µM	20µM	16µM	50µM
COc1cccc(NC(=O)CSCc2nc3sc(C)c(C)c3c(=O)[nH]2)c1	n	x	n	x	x	x
COc1ccc(C2C(C(C)=O)=C(O)C(=O)N2CCO)c(OC)c1 (stereo not drawn)	n	n	n	u	50.1µM	u
COc1ccccc1C1NC=C([N+](=O)[O-])C=C1[N+](=O)[O-] (stereo not drawn)	n	u	u	45µM	3.5µM	u
O=C(CCN1CCN(c2ccccn2)CC1)Nc1ccc(F)cc1	n	n	n	n	n	n
Cc1ccc(-c2nnc(Nc3cccc(Br)c3)c3ccccc23)cc1S(=O)(=O)N1CCN(C)CC1	x	n	x	u	n	u
COc1cc(C)c2c(c1C=O)Oc1c(c(C)c(O)c3c1C(O)OC3=O)OC2=O (stereo not drawn)	-64	n	n	79µM	u	79µM
CCc1nc2ccc(C(=O)NCCN3CCNC3=O)cn2c1N(C)CCC(C)C	n	x	n	x	x	x
Nc1ccc(S(=O)(=O)N2CCOCC2)cc1	x	n	x	x	x	n
CC(=O)NC1=NN(C(C)=O)C(C)(c2ccc3ccccc3c2)S1 (stereo not drawn)	n	n	n	n	n	n
Cc1ccc(Cc2nc3ccccc3nc2SCC(=O)NCCc2ccccc2)cc1	x	n	x	n	n	n
Cc1ccccc1NC(=O)CN1C(=O)S/C(=C\c2cccn2-c2cccc(C(=O)O)c2)C1=O	n	u	u	56µM	u	79µM
O=C(N/N=C1/CCS(=O)(=O)c2ccc(F)cc21)c1ccccn1	n	n	n	20µM	n	13µM
SMILES	PI5P4Ka inh	HP1b binding inh	PLK1 PBD inh	BAZ2B inh	G9a inh	JMJD2A Tudor
CCS(=O)(=O)Nc1ccc(Cc2ccncc2)cc1	n	n	30µM	n	n	n[11.4 µM]
CN1CCc2nc(SCC(=O)Nc3cccc(F)c3)c(C#N)c(-c3cccs3)c2C1	x	n	u	50µM	x	u
COc1cccc(N2CCN(C(=O)C3CCN(S(=O)(=O)c4c(C)noc4C)CC3)CC2)c1	x	n	x	n	n	n
COc1ccccc1NC(=O)CN1CCN(c2ccccn2)CC1	x	n	n	n	n	n
CCN(CC)CCCNc1ccc2ncn3c4ccc(O)cc4c(=O)c1c23	n	n	11µM	x	x	n
O=C(c1ccccc1)N1CCCC(C(=O)N2CCN(c3ccccc3)CC2)C1 (stereo not drawn)	n	n	26.7µM	n	u	50.1µM
CCOc1ccc(-n2c(N)c(C(=O)NCc3ccco3)sc2=S)cc1	u	n	21µM	n	u	n
CN(C)c1ccc(CNC(=O)CCc2ccc(S(=O)(=O)N3CCCCCC3)cc2)cc1	n	n	n	45µM	28µM	50µM
